Compounds without any hit were thinned out: in the full panel of roughly 79,000, 15% have a hit. Unmarked numbers belong to inactive results. Activity calls are given as the source filed them. Cut-off read from the data, not from the text of the source: active = growth inhibition above about 70%; inactive = the rest.
Legend:
[1] = NCI Yeast Anticancer Drug Screen. Data for the rad50 strain (AID 155);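 note: 0% = growth of vehicle-only cultures of the same strain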; conditions: S. cerevisiae rad50 strain growth inhibition, stronger effect = higher value
How it was run: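 Cells are treated with compound, grown, and their growth is then scored against vehicle-only cultures of the same repair-deficient yeast strain.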

[2] = NCI Yeast Anticancer Drug Screen. Data for the mec2-1 strain (AID 157); conditions: S. cerevisiae mec2-1 strain, stronger effect = higher value
How it was run: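 Each compound was tested on mec2-1 yeast, a strain altered in DNA damage repair or cell cycle control. Growth inhibition is reported relative to vehicle.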

[3] = NCI Yeast Anticancer Drug Screen. Data for the sgs1 mgt1 strain (AID 161);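 note: 0% = growth of cultures given vehicle only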; conditions: S. cerevisiae sgs1 mgt1 strain, stronger effect = higher value
How it was run: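 Read-out: growth inhibition vs vehicle controls. Cells: mutant yeast strain deficient in DNA damage repair.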

[4] = NCI Yeast Anticancer Drug Screen. Data for the cln2 rad14 strain (AID 165);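 note: 0% = growth equal to vehicle treated cultures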; conditions: S. cerevisiae cln2 rad14 strain, stronger effect = higher value
How it was run: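 Test compounds were added to cln2 rad14 yeast cultures; inhibition of growth was then determined by comparison with vehicle treatment.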

[5] = NCI Yeast Anticancer Drug Screen. Data for the bub3 strain (AID 167); conditions: S. cerevisiae bub3 mutant strain, stronger effect = higher value
How it was run: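 Part of a panel of yeast mutants defective in DNA damage repair or cell cycle regulation. Each strain is grown with compound, and inhibition is calculated relative to solvent-treated cultures.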

[6] = NCI Yeast Anticancer Drug Screen. Data for the mlh1 rad18 strain (AID 175); conditions: S. cerevisiae mlh1 rad18 strain growth inhibition, stronger effect = higher value
How it was run: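 Inhibition values reflect reduced growth of mutant yeast versus vehicle-treated controls following compound exposure; the mutations affect DNA damage repair.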

[7] = at 5.0 µM (retest, dose inferred, filed as 0.5)
[8] = at 50.0 µM (retest, dose inferred, filed as 5.0)

| SMILES | growth inhibition [1, 7] [%] | growth inhibition [1, 8] | growth inhibition ([1]; at 50.0 µM) | growth inhibition [2, 7] [%] | growth inhibition [2, 8] | growth inhibition ([2]; at 50.0 µM) | growth inhibition [3, 7] | growth inhibition [3, 8] | growth inhibition ([3]; at 50.0 µM) | growth inhibition [4, 7] [%] | growth inhibition [4, 8] | growth inhibition ([4]; at 50.0 µM) | growth inhibition [5, 7] [%] | growth inhibition [5, 8] | growth inhibition ([5]; at 50.0 µM) | growth inhibition [6, 7] [%] | growth inhibition [6, 8] | growth inhibition ([6]; at 50.0 µM) |
| --- | --- | --- | --- | --- | --- | --- | --- | --- | --- | --- | --- | --- | --- | --- | --- | --- | --- | --- |
| COc1ccnc(-c2cc(OC)cc(/C(N)=N/O)n2)c1 | 2 | 59% | 96.8% (active) | -4 | 83% (active) | 93.1% (active) | -2% | 63% | 96% (active) | -5 | 62% | 93.8% (active) | -3 | 54% | 88.7% (active) | -4 | 77% (active) | 96.8% (active) |
| O=S(=O)(O)c1ccc(N=Nc2ccc3c(S(=O)(=O)O)cccc3c2O)c2ccccc12 | 10 | -5% | -1.35% | 6 | -16% | -21.6% | 0% | -18% | -37.2% | -25 | -78% | 35% | -2 | -9% | -16.1% | -5 | -9% | 5% |
| CCCCCC(C)[P+](c1ccccc1)(c1ccccc1)c1ccccc1 (stereo not given) | 54 | 98% (active) | 90.8% (active) | 48 | 99% (active) | 90.9% (active) | 71% (active) | 99% (active) | 90% (active) | 61 | 98% (active) | 90.1% (active) | 69 | 99% (active) | 91% (active) | 45 | 98% (active) | 88.5% (active) |
| CCOP(=O)(CCC(=O)[C@@]1(O)CC[C@H]2[C@@H]3CCC4=CC(=O)CC[C@]4(C)[C@H]3CC[C@@]21C)OCC | 0 | 2% | 33.9% | 1 | 5% | 5.55% | 3% | 16% | 72.8% (active) | -1 | 2% | 59.4% | -2 | -3% | 29.8% | -4 | 7% | 39.1% |
| CSC(=S)N/N=C/c1cccc(C)n1 | 13 | 71% (active) | 95.1% (active) | 5 | 60% | 82.1% (active) | 3% | 69% | 66.2% | -8 | 26% | 67.7% | 1 | 72% (active) | 86.8% (active) | 30 | 80% (active) | 82.6% (active) |
| O=C1C=C/C(=C(/c2ccc(O)c(O)c2)c2ccccc2S(=O)(=O)O)C=C1O | 1 | 0% | 11.8% | 2 | -25% | -0.5% | -2% | 2% | 5.3% | 5 | -2% | 15.9% | -40 | -3% | -1.5% | 2 | 4% | 1.75% |
| Brc1ccc2[nH]c3nc4ccc5ccccc5c4nc3c2c1 | 2 | 1% | -2.35% | 3 | 1% | 20.8% | 0% | 0% | 7.15% | 6 | -1% | 71% (active) | 6 | 0% | 12.4% | 6 | 2% | -3.25% |
| COc1ccc(CN2COc3c(cc(C)c4cccnc34)C2)cc1 | 14 | 92% (active) | 65% | 8 | 93% (active) | 47.5% | 23% | 92% (active) | 64.1% | 16 | 93% (active) | 39.9% | -3 | 95% (active) | 61.4% | 20 | 93% (active) | 79.9% (active) |
| CC(C)N(C(=O)C12C3C4C1C1C2C3C41I)C(C)C (stereo not given) | 16 | -6% | 57.5% | -28 | 19% | 67.4% | 44% | 27% | 68.5% | 3 | 28% | 42.7% | -38 | -11% | 61% | -34 | 20% | 73.5% (active) |
| CN(C)c1ccc(-c2c(C#N)c(-c3ccccc3)n(NS(=O)(=O)c3ccccc3)c(=O)c2C#N)cc1 | 19 | 36% | 71% (active) | 23 | 32% | 75.5% (active) | 34% | 50% | 75.2% (active) | 44 | 53% | 80.8% (active) | 54 | 51% | 76.2% (active) | 17 | 31% | 72.2% (active) |
| O=C1C(Cl)=C(N2CCN(c3ccccn3)CC2)C(=O)c2ncccc21 | 40 | 94% (active) | 85.3% (active) | 21 | 98% (active) | 88.8% (active) | 23% | 97% (active) | 91% (active) | 10 | 96% (active) | 89.4% (active) | 50 | 98% (active) | 88.6% (active) | 34 | 97% (active) | 89.1% (active) |
| CC(O)CCc1nc2ccccc2[nH]1 (stereo not given) | 3 | -4% | 17.3% | 2 | -3% | 3.15% | -1% | 0% | -1.3% | 2 | 27% | 57.2% | 3 | 6% | -6.65% | 0 | -8% | 11.7% |
| N#Cc1ccc(Oc2nc3ccccc3nc2-c2ccccc2)cc1 | 0 | 21% | 38.2% | -4 | 39% | 22.2% | 12% | 52% | 33.9% | -6 | 23% | 62.8% | 5 | 86% (active) | 27.8% | -4 | 27% | 53.5% |
| Cc1nc2ccc(N=Nc3c(O)ccc4ccccc34)cc2[nH]1 | -6 | 30% | 85.3% (active) | -7 | 20% | 77.1% (active) | 11% | 35% | 91.7% (active) | -12 | 17% | 72.3% (active) | -4 | 77% (active) | 86.2% (active) | -33 | 66% | 82.5% (active) |
| O=C(NNc1ccccc1)c1ccccc1Cl | -3 | 93% (active) | 97.5% (active) | 9 | 89% (active) | 92% (active) | 15% | 91% (active) | 96% (active) | -9 | 89% (active) | 93% (active) | -14 | 95% (active) | 95.7% (active) | 13 | 97% (active) | 95.6% (active) |
| CCCC1=C(c2ccccc2)C(O)(c2ccccc2)C(CCC)C1=O (stereo not given) | 0 | 46% | 97.8% (active) | 4 | 47% | 96.4% (active) | 0% | 37% | 96.2% (active) | -9 | 19% | 95.3% (active) | -3 | 69% | 93.3% (active) | 4 | 47% | 95.8% (active) |
| O=C(N/N=C/c1ccccn1)c1ccccc1[O-].O=C(N/N=C/c1ccccn1)c1ccccc1[O-].[Co+2] | 5 | 0% | 38.2% | 21 | 0% | 48.1% | 13% | 5% | 42.5% | 14 | 2% | 72.8% (active) | 17 | 2% | 99.2% (active) | 18 | -2% | 66.8% |
| OC1OCC(OCc2ccccc2)C(OCc2ccccc2)C1OCc1ccccc1 (stereo not given) | -4 | 61% | 97.4% (active) | -25 | 59% | 96.9% (active) | -3% | 68% | 96.7% (active) | -3 | 59% | 81.5% (active) | -5 | 51% | 97.7% (active) | 10 | 86% (active) | 98.5% (active) |
| O=C(O)Cc1ccc2c(c1O)C(=O)c1ccccc1C2=O | 1 | 20% | 89.3% (active) | 0 | 31% | 67.2% | 1% | 28% | 78.8% (active) | -2 | 7% | 57.5% | 0 | 50% | 65.9% | 0 | 29% | 74.1% (active) |
| CC(C)(C)c1ccc(C(=O)n2c(=S)oc3ccc(Cl)cc32)cc1 | 50 | 85% (active) | 65% | 44 | 91% (active) | 61.4% | 46% | 92% (active) | 81.8% (active) | 39 | 73% (active) | 39.5% | 43 | 64% | 59.5% | 51 | 88% (active) | 63% |

— PubChem BioAssay (NCI)
